# From PubChem BioAssay AID1159580 (chemical genetic matrix, 2015)
# Several values for one entry are separate records, joined by “and”; a condition that tells them apart may be missing. Identical values can stand only once. About 2,000 (36%) of roughly 5,500 compounds were called active. Another 18% or so got no clear call; they are omitted. The list shows a part of the results. Values without a mark were called inactive. Cut-off read from the data, not from the text of the source: active = normalized growth mostly below about 0.91 (no sharp cut-off); inconclusive = no clear call, values can overlap the other calls; inactive = mostly above about 0.92.
# Assay: chemical genetic growth profiling, strain panel (AID 1159580);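 note: tested at 20 µM; growth read once vehicle control cultures reached saturation at 30 °C; 1 = growth at the plate median or of vehicle wells; lower values mean less growth of the strain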
# Details: S. cerevisiae deletion strains, growth OD
smiles,measurement,setting,value
CC(C)=CCCC1(C)C=Cc2c(O)c3c(c(CC=C(C)C)c2O1)OC12C(=CC4CC1C(C)(C)OC2(C/C=C(\C)C(N)=O)C4=O)C3=O (stereo unspecified),normalized growth,"locus YBR021W, strain FUR4, stronger effect = lower value",0.922
same,normalized growth,"locus YBR229C, strain ROT2, stronger effect = lower value",1
same,normalized growth,"locus YCL029C, strain bik1, stronger effect = lower value",0.977
same,normalized growth,"locus YDL035C, strain GPR1, stronger effect = lower value",0.932
same,normalized growth,"locus YDL074C, strain BRE1, stronger effect = lower value",0.899
same,normalized growth,"locus YDL101C, strain DUN1, stronger effect = lower value",0.96
same,normalized growth,"locus YDL134C, strain PPH21, stronger effect = lower value",0.914
same,normalized growth,"locus YDL185W, strain tfp1, stronger effect = lower value",0.996
same,normalized growth,"locus YDL192W, strain arf1, stronger effect = lower value",0.913 (active)
same,normalized growth,"locus YDR101C, strain arx1, stronger effect = lower value",0.958
same,normalized growth,"locus YDR150W, strain NUM1, stronger effect = lower value",1
same,normalized growth,"locus YDR162C, strain NBP2, stronger effect = lower value",0.92
same,normalized growth,"locus YDR318W, strain mcm21, stronger effect = lower value",0.941
same,normalized growth,"locus YDR388W, stronger effect = lower value",0.96
same,normalized growth,"locus YDR502C, strain sam2, stronger effect = lower value",0.924
same,normalized growth,"locus YEL061C, strain CIN8, stronger effect = lower value",0.967
same,normalized growth,"locus YER110C, stronger effect = lower value",0.999
same,normalized growth,"locus YER155C, strain BEM2, stronger effect = lower value",0.89 (active)
same,normalized growth,"locus YER167W, strain BCK2, stronger effect = lower value",0.965
same,normalized growth,"locus YGL078C, strain dbp3, stronger effect = lower value",0.963
same,normalized growth,"locus YGL086W, strain mad1, stronger effect = lower value",0.947
same,normalized growth,"locus YGL248W, strain PDE1, stronger effect = lower value",0.894
same,normalized growth,"locus YGR135W, strain pre9, stronger effect = lower value",0.923
same,normalized growth,"locus YGR229C, strain SMI1, stronger effect = lower value",0.761 (active)
same,normalized growth,"locus YGR252W, strain gcn5, stronger effect = lower value",0.856
same,normalized growth,"locus YHR030C, strain SLT2, stronger effect = lower value",0.995 and 0.925
same,normalized growth,"locus YHR079C, strain IRE1 (second series), stronger effect = lower value",0.99
same,normalized growth,"locus YHR079C, strain IRE1, stronger effect = lower value",0.933
same,normalized growth,"locus YHR094C, strain hxt1, stronger effect = lower value",0.995
same,normalized growth,"locus YHR129C, strain ARP1, stronger effect = lower value",0.944
same,normalized growth,"locus YHR200W, strain rpn10, stronger effect = lower value",0.946
same,normalized growth,"locus YIL066C, strain RNR3, stronger effect = lower value",0.878
same,normalized growth,"locus YIL073C, strain SPO22, stronger effect = lower value",0.801
same,normalized growth,"locus YIL125W, strain kgd1, stronger effect = lower value",0.943
same,normalized growth,"locus YIR030C, strain dcg1, stronger effect = lower value",0.959
same,normalized growth,"locus YJL095W, strain BCK1, stronger effect = lower value",0.875 and 0.963
same,normalized growth,"locus YJL134W, strain LCB3, stronger effect = lower value",1
same,normalized growth,"locus YJL168C, strain set2, stronger effect = lower value",0.987
same,normalized growth,"locus YJL187C, strain SWE1 (second series), stronger effect = lower value",0.929
same,normalized growth,"locus YJR043C, strain POL32, stronger effect = lower value",0.981
same,normalized growth,"locus YJR066W, strain TOR1, stronger effect = lower value",0.906
same,normalized growth,"locus YJR075W, strain HOC1, stronger effect = lower value",0.944
same,normalized growth,"locus YKL009W, strain mrt4, stronger effect = lower value",0.931
same,normalized growth,"locus YKL068W, stronger effect = lower value",0.995
same,normalized growth,"locus YKL085W, strain MDH1 (second series), stronger effect = lower value",0.99
same,normalized growth,"locus YKL085W, strain MDH1, stronger effect = lower value",0.99
same,normalized growth,"locus YKL190W, strain CNB1, stronger effect = lower value",0.985
same,normalized growth,"locus YKR001C, strain vps1, stronger effect = lower value",0.842 (active)
same,normalized growth,"locus YLR039C, strain RIC1, stronger effect = lower value",0.898
same,normalized growth,"locus YLR058C, strain SHM2, stronger effect = lower value",0.946
same,normalized growth,"locus YLR102C, strain apc9, stronger effect = lower value",1.01
same,normalized growth,"locus YLR113W, strain HOG1, stronger effect = lower value",0.852 (active)
same,normalized growth,"locus YLR262C, strain YPT6, stronger effect = lower value",0.946
same,normalized growth,"locus YLR268W, strain sec22, stronger effect = lower value",0.896
same,normalized growth,"locus YLR330W, strain CHS5, stronger effect = lower value",0.95
same,normalized growth,"locus YLR342W, strain FKS1 (second series), stronger effect = lower value",0.913
same,normalized growth,"locus YLR371W, strain rom2, stronger effect = lower value",0.989
same,normalized growth,"locus YLR418C, strain cdc73, stronger effect = lower value",0.699 (active)
same,normalized growth,"locus YML016C, strain PPZ1, stronger effect = lower value",0.969
same,normalized growth,"locus YML032C, strain rad52, stronger effect = lower value",0.96
same,normalized growth,"locus YML124C, strain tub3, stronger effect = lower value",0.985
same,normalized growth,"locus YMR078C, strain ctf18, stronger effect = lower value",0.971
same,normalized growth,"locus YMR223W, strain ubp8, stronger effect = lower value",0.95
same,normalized growth,"locus YMR263W, strain SAP30, stronger effect = lower value",0.968
same,normalized growth,"locus YMR307W, strain GAS1, stronger effect = lower value",0.833
same,normalized growth,"locus YNL067W, strain RPL9B, stronger effect = lower value",0.951
same,normalized growth,"locus YNL153C, strain GIM3, stronger effect = lower value",0.958
same,normalized growth,"locus YNL183C, strain NPR1, stronger effect = lower value",0.868
same,normalized growth,"locus YNL233W, strain BNI4, stronger effect = lower value",0.915
same,normalized growth,"locus YNL250W, strain rad50, stronger effect = lower value",0.983
same,normalized growth,"locus YNL271C, strain bni1, stronger effect = lower value",0.993
same,normalized growth,"locus YNL298W, strain CLA4, stronger effect = lower value",0.989
same,normalized growth,"locus YNL307C, strain MCK1, stronger effect = lower value",0.844 (active)
same,normalized growth,"locus YNL322C, strain KRE1, stronger effect = lower value",0.976
same,normalized growth,"locus YNR052C, strain pop2, stronger effect = lower value",0.981
same,normalized growth,"locus YOL012C, strain htz1",0.568
same,normalized growth,"locus YOL147C, strain pex11, stronger effect = lower value",0.944
same,normalized growth,"locus YOR061W, strain CKA2, stronger effect = lower value",0.963
same,normalized growth,"locus YOR069W, strain VPS5, stronger effect = lower value",0.99
same,normalized growth,"locus YOR136W, strain idh2, stronger effect = lower value",0.98
same,normalized growth,"locus YOR144C, strain elg1, stronger effect = lower value",0.987
same,normalized growth,"locus YOR184W, strain ser1, stronger effect = lower value",0.872 (active)
same,normalized growth,"locus YOR231W, strain MKK1, stronger effect = lower value",0.937
same,normalized growth,"locus YOR316C, strain cot1, stronger effect = lower value",0.995
same,normalized growth,"locus YPL055C, strain LGE1, stronger effect = lower value",0.866
same,normalized growth,"locus YPL256C, strain CLN2, stronger effect = lower value",0.944
same,normalized growth,"locus YPR119W, strain clb2, stronger effect = lower value",0.989
same,normalized growth,"locus YPR141C, strain kar3, stronger effect = lower value",0.996
same,normalized growth,"locus YPR163C, strain tif3, stronger effect = lower value",0.982
same,normalized growth,"locus YPR167C, strain met16, stronger effect = lower value",0.958
same,normalized growth,"strain wtn01, stronger effect = lower value",0.937
